Bioassay records deposited in PubChem by National Center for Advancing Translational Sciences (NCATS).
L3MBTL1 inh: inhibitors of human L3MBTL1; Q9Y468; AlphaScreen L3MBTL1–H3K9me1 peptide binding; Potency, µM (series often up to 57.1 µM), for the others: at the top dose activity, negative = inhibition, hits mostly inhibitors; 230,000 compounds, 0.66% hits; further: on the % scale 0 is the no-effect control and ±100 the full control effect; nearly all actives have a fitted effect of over 60% in size
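L3MBTL1 (50 nM) pre-complexed 30 min with biotinylated H3(1-15)K9me1 peptide (75 nM), then compounds added for 30 min at room temperature; AlphaScreen streptavidin donor/nickel chelate acceptor beads (10 ug/mL final) read after 30 min dark incubation.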
BAZ2B block: BAZ2B (human) inhibition; Q9UIF8; AlphaScreen BAZ2B-H3K14Ac peptide displacement; Potency, µM (titrated, usually from 114 µM), inactives show top-dose activity change, negative = inhibition, usual class: inhibitors; 360,000 compounds, 4.4% hits; AID 504333; further: on the % scale 0 is the no-effect control and ±100 the full control effect; nearly all actives have a fitted effect of over 60% in size
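AlphaScreen displacement of biotin-H3(5-23)K14Ac peptide (50 nM final) from BAZ2B (50 nM final) in PBS pH 7.4, 0.01% Tween-20; complex preformed 30 min RT, then compounds (top 110 uM) 30 min RT, beads 20 min dark.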
G9a inh: G9a (human) methyltransferase inhibition; G9a H3K9 monomethylation, AlphaScreen, 2 h; Potency, µM (doses to about 102 µM), inactives show top-dose activity, negative = inhibition, most hits filed as inhibitors; 350,000 compounds, 8.8% hits; Q96KQ7; further: on the % scale 0 is the no-effect control and ±100 the full control effect; nearly all actives have a fitted effect of over 75% in size
Target sequence (Q96KQ7 913-1193 limits assumed): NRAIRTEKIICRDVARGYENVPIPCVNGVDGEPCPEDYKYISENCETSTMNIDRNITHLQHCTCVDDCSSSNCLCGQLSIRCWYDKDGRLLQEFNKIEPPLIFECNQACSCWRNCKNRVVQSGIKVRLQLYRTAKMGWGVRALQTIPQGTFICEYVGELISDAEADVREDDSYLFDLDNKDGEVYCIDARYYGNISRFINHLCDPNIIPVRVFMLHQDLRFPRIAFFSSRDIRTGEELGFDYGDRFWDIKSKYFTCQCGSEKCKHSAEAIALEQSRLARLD
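Signal arises when biotinylated H3K9 peptide, once monomethylated, bridges streptavidin donor and antibody-captured acceptor beads. Enzyme at 20 nM was preincubated 15 min with test compounds; peptide 500 nM and SAM 20 uM then reacted for 2 h.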
JMJD2A Tudor: blocks the human JMJD2A Tudor domain | O75164 | AlphaScreen JMJD2A-Tudor / H3K4me3 peptide binding | Potency, µM (top dose mostly 114 µM), without a hit: at the highest dose activity change, negative = inhibition, hits mostly inhibitors | 390,000 compounds, 4.4% hits | AID 504339; further: on the % scale 0 is the no-effect control and ±100 the full control effect; nearly all actives have a fitted effect of over 50% in size
HP1b binding inh: blocks HP1-beta chromodomain binding to methylated histone tails; AlphaScreen HP1-beta / biotin-H3K9me3 peptide binding; 390,000 compounds, 0.56% hits; Potency, µM (doses to about 114 µM), for inactives: at the top dose activity change, negative = inhibition, usual class: inhibitors; P83916; further: nearly all actives have a fitted effect of over 70% in size
Target sequence (P83916 whole entry, looked up): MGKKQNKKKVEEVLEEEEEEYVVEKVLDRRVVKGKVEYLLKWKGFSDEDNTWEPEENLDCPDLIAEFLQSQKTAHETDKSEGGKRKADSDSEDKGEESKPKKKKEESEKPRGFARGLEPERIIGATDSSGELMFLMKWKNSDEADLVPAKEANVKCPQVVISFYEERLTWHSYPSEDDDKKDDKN
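Compound inhibition of the preformed complex between 50 nM HP1-beta and 50 nM biotinylated H3K9me3 peptide was read by AlphaScreen. Buffer was PBS pH 7.4 with 0.01% Tween-20. Incubations ran 30 min at room temperature, with 10 ug/mL donor/acceptor beads.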
* hit, by the source's call; ? = inconclusive; / = no result shown; ! = not confirmed by another sample; [ ] = dose if it differs, or a comment. An excerpt weighted towards active compounds, which were near 11% of everything screened. The call rests on the fitted dose curve; in most records, active means well fitted inhibition curve with a large enough effect; inconclusive means small, poorly fitted or top-dose-only effect; inactive means no such curve, though single readings can be large or run the other way. Potency means the concentration at half of the fitted maximal effect.

SMILES	L3MBTL1 inh	BAZ2B block	G9a inh	JMJD2A Tudor	HP1b binding inh
Cc1cccc(Cn2c(O)c(N=NC(=S)Nc3ccccc3F)c3ccccc32)c1	/	8.9µM*	8.9µM*	10µM*	-12%
CCOC(=O)COc1cc(Br)c(/C=N/Nc2ccccc2)cc1OC	-5%	-1%	10µM*	-24%	27%
CCc1ccccc1NC(=O)CSc1nc2c(oc3ccccc32)c(=O)n1-c1ccccc1	/	2%	8%[59 µM]	-14%	17%
CCN(CC)c1ccc(CNC(=O)C/C(C)=N/NC(=O)COc2ccc(C)cc2Br)cc1	/	45µM*	?	?	?
O=C1C(NS(=O)(=O)c2cccs2)=C(N2CCN(c3cccc(Cl)c3)CC2)C(=O)c2ccccc21	/	8.9µM*	?	7.1µM*	?
CN1CCN(CCOc2cccc(Cl)c2)CC1	1%	?	?	?	24%
CCc1[nH]c(=O)[nH]c1C(C)S(=O)(=O)c1ccc(C)cc1 (stereo not given)	/	-19%	1.6µM*	-27%	?
CN1CCO/C1=C(\C(Cl)=C(Cl)Cl)[N+](=O)[O-]	21%	50µM*	20µM*	56µM*	23%
Cc1cc(-c2csc(NC(=O)c3ccc(=O)[nH]c3)n2)c(C)n1Cc1ccccc1	?	-25%	?	?	10%
Cc1ccc(CNC(=O)c2ccccc2NC(=O)C2=CSCCO2)cc1	/	-2%	35%	-16%	64%
CC(=O)c1c(C)[nH]c(C(=O)NCCc2ccccc2)c1C	-4%	?	-41%	-31%	-1%
CCc1ccc(NC(=O)CN2C(=O)CC(c3ccccc3)Sc3ccccc32)cc1 (stereo not given)	/	-5%	-17%[59 µM]	-5%	22%
CCOC(=O)c1c(C)[nH]c(C)c1S(=O)(=O)N1CCC(C(=O)N2CCN(c3ccc(F)cc3)CC2)CC1	/	?	4%[59 µM]	-27%	9%
COCc1cc(N2CCCCC2)nc(-c2ccccc2)n1	7%	50%	83%	20µM*	18%
COc1ccc2[nH]c(=O)c(CN(c3ccccc3)S(=O)(=O)c3ccccc3)cc2c1	/	-15%	12%	-8%	27%
COc1ccc(S(=O)(=O)NC2CC2)cc1Br	4%	2%	/	3%	35%
Cc1cc(C)c2sc(NNC(=O)c3ccc(S(=O)(=O)N4CCc5ccccc5C4)cc3)nc2c1	?	5.6µM*	?	3.5µM*	5%
S=c1[nH]c(-c2ccccc2)cn1/N=C/c1cccs1	42%	-4%	/	3.2µM*	23%
COc1ccc(-n2c(Cc3cccn3C)nnc2SCC(=O)Nc2ccc3c(c2)OCCO3)cc1	/	?	50µM*	-32%	-19%
Cc1ccc(Cn2c(CN3CCC(C(=O)O)CC3)cc3ccccc32)cc1	/	-7%	-5%[59 µM]	-11%	25%
CCOC(=O)N1CCC(=NNc2nc(C)cc(=O)[nH]2)CC1	/	-3%	40µM*	-4%	31%
Cc1cccc(N2CCN(c3ccc4cc(S(=O)(=O)N5CCC(C)CC5)ccc4n3)CC2C)c1 (stereo not given)	/	-4%	-50%[59 µM]	6%	65%
O=C(N/N=C/c1ccccn1)c1cc(-c2ccncc2)nc2ccccc12	-8%	79µM*	-4%[59 µM]	-1%	40%
Cc1cccc(-n2c(C)cc(C(=O)C(=O)Nc3ccccc3F)c2C)c1C	/	-38%	-24%[59 µM]	-17%	10%
CCOC(=O)c1cccc(NC(=O)N2Cc3ccccc3Oc3ncccc32)c1	/	-18%	5%[59 µM]	-15%	36%
SMILES	L3MBTL1 inh	BAZ2B block	G9a inh	JMJD2A Tudor	HP1b binding inh
Cc1ccc(Cl)cc1NC(=O)Cn1c(=O)c(CNc2ccccc2)cc2cc3c(cc21)OCCO3	/	-22%	7.9µM*	-29%	6%
COCCn1c(=O)c(-c2ccc(OC)cc2)nc2cnc(OCc3ccccc3)nc21	/	/	-5%[0.501 µM]	/	/
Cc1cccc(N=C2NC(=O)/C(=C/C=C/c3ccco3)S2)c1C	7.9µM*	22µM*	18µM*	40µM*	45µM*
Cc1cc(C(=O)NNC(=O)/C=C/c2ccc(F)cc2)c(C)o1	/	-1%	83%	-4%	46%
Cc1cccc(CCNC(=O)c2nn(C)c3c2CSc2ccccc2-3)c1	/	-11%	-28%[59 µM]	-8%	30%
CSc1ccccc1C(=O)N1CCN(c2ccc(F)cc2)CC1	/	-2%	-14%	-12%	12%
CC(C)CCNC(=O)CSCc1cnn(-c2ccccc2)c1-n1cccc1	/	-4%	?	3%	29%
Nc1nc(CN2CCN(c3ccccc3F)CC2)nc(N2CCCc3ccccc32)n1	-4%	50µM*	?	?	3%
CCCn1nc([N+](=O)[O-])c(C(C#N)c2nc3ccccc3s2)c(Cl)c1=O (stereo not given)	/	10µM*	7.1µM*	16µM*	11µM*
Cc1cc(C)cc(NC(=O)c2ccc(Cn3nc(C)c(Cl)c3C)o2)c1	-3%	5%	-12%[59 µM]	-6%	32%
CCc1ccccc1N1C(=O)c2cccc3c(N4CCOCC4)c([N+](=O)[O-])cc(c23)C1=O	-26%	?	16µM*	?	-38%
O=C1COc2ccc(-c3cc(-c4ccc(F)cc4)c4c(n3)-c3ccccc3OC4)cc2N1	/	-7%	11%[59 µM]	-3%	19%
CC(=O)Nc1ccccc1-c1nc2ccc(C(=O)N3CCN(c4ccccc4)CC3)cc2[nH]c1=O	11%	2%	45µM*	-17%	63%
CCc1ccc(OCC(=O)Nc2ccc(N3CCN(S(C)(=O)=O)CC3)cc2)cc1	5%	13%	79µM*	1%	34%
CCN(C(=O)c1cc2c(s1)-c1ccccc1OC2)c1cccc(C(F)(F)F)c1	/	121%	152%[59 µM]	118%	150%
CCOc1ccc(CNC(=O)c2ccccc2NC(=O)C2=CSCCO2)cc1	/	-17%	-11%	32µM*	-2%
Cc1ccc(C(=O)COC(=O)CCC(=O)Nc2ccc(Oc3ccccc3)cc2)cc1	/	2%	-1%[59 µM]	5%	47%
O=C(OCc1ccccc1)N1CCC2CC1c1cc(N3CCCCC3)ccc12 (stereo not given)	/	/	/	28µM*	?
COc1cc2c(cc1OC)C1(Nc3c-2c(C)nn3-c2ccccc2)C(=O)Nc2ccccc21 (stereo not given)	/	-12%	71µM*	?	-26%
COC(=O)c1ccccc1CSc1nsc(C)c1C#N	/	87%	16µM*	84%	48%
